PrPC TRFRET: inhibitors of human cell surface prion protein PrPC, primary screen, cell-based, TR-FRET | Major prion protein (Homo sapiens), P04156 | TR-FRET read-out | inhibition, % at 13.8 µM | 370,000 tested, 0.43% active | AID 720596, 2013; in the data active = inhibition above about 24%; also: 0% = median of the test wells and 100% = reference compound wells
Mtb hypoxia rep: PubChem AID 1159583; M. tuberculosis hypoxia-regulated fluorescent reporter, fluorescence; fluorescence inhibition, % (no concentration beside the values); 300,000 tested, 0.1% active; in the data active = fluorescence inhibition mostly above about 23%, no sharp cut-off; inactive = mostly below about 17%
Yp Topo-I inh: Yersinia pestis topoisomerase I inhibitors, primary screen, biochemical, cleavage product accumulation, plate reader, single point. Y. pestis Topo-I cleavage product accumulation. activity, % at 10 µM. DNA topoisomerase I (Yersinia pestis CO92). AID 504884, 2011. 360,000 tested, 0.064% active; in the data active = activity above about 50%, passing the limit was not always enough
GDH-TPI inh: GDH-TPI coupling enzyme inhibitors, primary screen, artefact control for M. tuberculosis FBA inhibitor project, biochemical, absorbance, full deck | AID 588335, 2011 | 360,000 tested, 1.2% active | inhibition, % at 4.8 µM | GDH-TPI coupled enzyme counterscreen, NADH absorbance; in the data active = inhibition above about 30%;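 also: 0% = DMSO wells and 100% = wells lacking the enzyme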
PrP 5UTR inh: inhibition of PrP 5' UTR reporter expression; cell-based PrP 5' UTR mRNA reporter, plate reader; inhibition, % (concentration not given with the values); 340,000 tested, 0.35% active; in the data active = inhibition above about 52%; also: 0 = median of the neutral control wells
FBA Mtb inh: Mtb FBA enzyme inhibitors, primary screen, biochemical, fluorescence, strain H37Rv | Fructose-bisphosphate aldolase (Mycobacterium tuberculosis (strain ATCC 25618 / H37Rv)), … | purified M. tuberculosis FBA, fluorescence read-out | inhibition, % at 1 µM | 360,000 tested, 2.3% active | AID 588726, 2011; in the data active = inhibition above about 27%;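 also: 0% = vehicle and 100% = reference inhibitor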
PrPC TRFRET cf: confirmation of inhibitors of cell surface human prion protein, confirmation, cell-based, TR-FRET. shares compounds with PrPC TRFRET. cell surface PrPC level. inhibition, % at 13.8 µM. 1,500 tested, 65% active. AID 743200, 2013; in the data active = inhibition above about 25%
LD9 cytotox: cytotoxicity in LD9 cells, cytotoxicity control for cell surface PrPc inhibitor project, cell-based, luminescence, high throughput; shares compounds with PrPC TRFRET; luminescence viability; inhibition, % at 13.8 µM; 1,500 tested, 29% active; in the data active = inhibition above about 9.5%
* marks the source's active call; other numbers are inactive results; x = not tested or not shown. This is a sample that favours compounds with a hit; in the whole collection about 3.8% have one here.

SMILES	PrPC TRFRET	Mtb hypoxia rep	Yp Topo-I inh	GDH-TPI inh	PrP 5UTR inh	FBA Mtb inh	PrPC TRFRET cf	LD9 cytotox
CSc1nc(-c2cccs2)c(C#N)c(=O)[nH]1	58.9*	x	-8.9	26.9	-41.2	1.9	87.3*	-0.9
CCOC(=O)c1c(-c2ccccc2)csc1N=CC1C(=O)CCCC1=O	x	18.1	x	x	x	x	x	x
O=C(COc1ccc2ccccc2c1Br)NNC(=O)Nc1ccccc1	6.7	1.4	15.9	10.4	-26.0	-0.2	x	x
O=C(CSC1=NCCS1)Nc1ccnc2ccccc12	56.4*	0.7	-3.1	2.8	2.9	-1.2	51.4*	7.3
O=C(Nc1ccc2c(c1)OCO2)c1cc(C2CCCCN2S(=O)(=O)c2ccccc2)on1 (stereo unspecified)	47.2*	x	23.7	11.0	x	4.6	40.4*	-0.1
CN(C)c1ccc(CC(=O)N2CCCC(c3cc(C(=O)Nc4ccc(F)c(Cl)c4)no3)C2)cc1 (stereo unspecified)	26.6*	x	12.4	4.9	x	-0.8	19.2	9.1
Cc1noc(C)c1NC(=O)Nc1ccc2c(c1)C(=O)N(C(C)CO)CC(C)C(CN(C)S(=O)(=O)c1ccccc1)O2 (stereo unspecified)	x	17.0	x	x	x	x	x	x
COc1ccc(C#Cc2ccc3c(=O)c4ccccc4n(C)c3c2)cc1	x	11.2	x	x	-29.0	x	x	x
S=C(NCCc1ccccc1)N1CCn2cccc2C1c1cccnc1 (stereo unspecified)	32.0*	5.4	-10.4	6.1	-14.0	0.3	1.5	-3.9
CC1(C)Cc2c(sc3nc[nH]c(=O)c23)CO1	-4.4	1.3	-16.6	8.8	-13.5	2.6	x	x
COc1ccc(OC)c(C2C(C(=O)c3cc4ccccc4o3)=C(O)C(=O)N2c2cc(C)on2)c1 (stereo unspecified)	7.4	-8.5	11.6	17.4	-11.5	-0.3	x	x
Cc1[nH]n(-c2ccccc2)c(=O)c1/C=N/NC(=O)C(C)C	28.8*	x	-2.9	10.2	-9.6	-5.0	42.6*	5.0
CCN1C(=O)C(C)SC1=NS(=O)(=O)c1ccc(Cl)s1 (stereo unspecified)	x	3.7	x	x	x	x	x	x
N#Cc1sc2nc(-c3ccccc3)cc(-c3ccco3)c2c1N	-5.9	6.5	-13.5	27.9	5.7	1.4	x	x
NS(=O)(=O)c1c(Sc2ccccc2C(=O)O)ccc2ccccc12	34.1*	1.1	0.6	12.7	-11.7	2.1	52.5*	-5.2
COc1ccc(/C=C/C(=O)Nc2ccc3c(c2)CCC3)cc1OC	-5.4	9.1	24.9	27.6	-37.9	-1.2	x	x
CCOc1ccccc1-c1n[nH]c(=S)o1	26.9*	-0.2	1.6	-2.1	-19.8	11.2	25.1*	-6.7
Cc1nnc(SCC(=O)c2c(N)n(Cc3ccccc3)c(=O)n(C)c2=O)n1C	2.1	2.1	-4.1	7.3	-6.4	1.6	x	x
N#Cc1c(-c2cccs2)nc(SCc2ccc(Cl)cc2)[nH]c1=O	109.0*	-3.2	10.6	2.9	-23.9	4.1	119.1*	-7.2
CCCCN1C=C(C(=O)OC)C(c2ccccc2C(F)(F)F)C(C(=O)OC)=C1	6.5	x	8.8	2.9	-11.2	14.2	x	x
CC(C)Oc1cccc(C(=O)NN=Cc2coc3ccccc3c2=O)c1	x	7.1	x	x	x	x	x	x
O=c1c(-c2n[nH]c(=S)o2)cccn1Cc1ccccc1	-9.4	5.8	-4.8	24.0	1.3	17.4	x	x
CC(=O)Nc1ccc(Sc2ccc([N+](=O)[O-])o2)cc1	69.5*	x	-3.1	10.2	-13.4	-3.6	28.7*	22.2*
CC(C)(C)C(=O)NNC(=O)COc1ccc2ccccc2c1Br	72.3*	-3.2	13.2	6.2	3.8	1.5	70.9*	-4.2
CCN1C(=O)C2C(c3ccc(-c4cccc(Cl)c4)c(OC)c3)N3CCC[C@@]3(C(=O)OC)C2C1=O (stereo partly specified)	x	-1.5	x	x	x	x	x	x
SMILES	PrPC TRFRET	Mtb hypoxia rep	Yp Topo-I inh	GDH-TPI inh	PrP 5UTR inh	FBA Mtb inh	PrPC TRFRET cf	LD9 cytotox
COc1cc(C(=O)Nc2ccc3c(c2)ncn3C)cc(OC)c1OC	77.1*	-4.8	-6.2	-1.4	-12.2	-1.8	73.4*	0.0
Cc1ccccc1NC(=O)Nc1ccc(C(F)(F)F)cc1	30.0*	7.4	-7.5	-2.0	-70.5	3.7	16.5	8.9
CC(C)c1ccccc1NC(=O)Cn1c(/C=C/c2ccccc2)nc2ccccc21	x	4.9	x	x	x	x	x	x
Brc1cc(Br)c2nc3c(cc2c1)CCC3	26.3*	53.6*	0.4	-1.0	-11.7	-0.2	71.0*	0.9
COc1ccc(/C=C/C(=O)NCCn2c(C)cc3ccccc32)cc1OC	63.8*	4.3	17.4	19.6	-3.4	-0.4	2.1	6.4
O=C1CCN(Cc2ccc(Br)cc2)CCN1C(CO)c1ccccc1 (stereo unspecified)	x	-7.6	x	x	x	x	x	x
Clc1ccc(Nc2ncnc3ccc(Br)cc23)cc1	29.8*	-4.3	-12.8	19.2	-6.6	5.1	44.3*	4.1
COc1ccc(C(=O)NCCSc2ccc(C)cc2)cc1	57.0*	-3.0	9.7	-6.7	-14.6	-0.5	-4.0	-6.3
Cc1ccc2c(c1)n([O-])c1c([n+]2=O)CCCC1	-15.6	x	-5.5	3.5	-8.3	-3.3	x	x
Nc1ccc2nc(-c3ccc(-c4nc5ccc(N)cc5[nH]4)cc3)[nH]c2c1	26.2*	x	x	x	x	x	24.9*	1.4
O=C1C(Cl)=C(Nc2ccc3cn[nH]c3c2)C(=O)c2ccccc21	70.9*	21.2	-5.4	13.0	x	-2.1	22.4	98.3*
CN1CCSc2ccc(C(=O)Nc3cccc(F)c3)cc21	10.7	15.1	-16.3	13.0	-87.8	21.3	x	x
Cn1c(=NN=Cc2ccccn2)sc2ccccc21	x	-2.9	x	x	x	x	x	x
Cn1cc(CCC(=O)N2CCCC(C(=O)c3cccc4ccccc34)C2)cn1 (stereo unspecified)	-0.1	12.9	0.4	-3.7	-12.7	7.5	x	x
COc1ccc(-c2nc3ccc(C)cn3c2Cc2ccc(C)cc2)cc1OC	-3.0	x	x	x	x	26.9	x	x
COC(=O)C1=C(c2c(C)noc2C)CC2CCC1N2C(=O)NCCOc1ccc(OC)cc1 (stereo unspecified)	x	-2.8	x	x	x	x	x	x
CC(C)CC(C)C(=O)N(Cc1ccccc1)c1ccccc1 (stereo unspecified)	x	4.5	x	x	x	x	x	x
CCOC(=O)C1=c2c(=Cc3ccncc3)c(N)c(C(=O)OC)n2C(=O)C(c2ccncc2)S1 (stereo unspecified)	x	9.6	x	x	x	x	x	x
COc1cc2nc(C3CCC3)n(NC(=O)c3ccco3)c(=O)c2cc1OC	41.4*	14.1	-11.6	-2.5	-1.7	2.2	36.9*	-4.7
CN(C(=O)COC(=O)c1ccccc1Nc1ccccc1)c1c(N)n(Cc2ccccc2)c(=O)[nH]c1=O	29.5*	-6.8	19.3	19.7	-14.4	6.5	37.9*	-8.4
